# Source: PubChem BioAssay
# Rce1 inhib: yeast Rce1p protease inhibitors, primary screen, biochemical, fluorescence, cell-free homogeneous | CAAX prenyl protease 2 (Saccharomyces cerevisiae (strain ATCC 204508 / S288c)), Q03530 | yeast membranes, quenched prenylated peptide cleavage fluorescence | calls only | 290,000 tested, 0.27% active;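 active = fall in fluorescence gain of 50% or more versus controls, with final raw signal at or below 3038400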;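 note: plate controls were neutral control wells for no effect and wells lacking membranes for full effect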
# PERK inh: block of dimerizer-induced PERK translation repression, primary screen, PERK inhibitor project, CHO PERK-DD cells, SEAP luminescence, HTS | CHO PERK-DD fusion, SEAP luminescence translation reporter | inhibition, % at 5.6 µM | 220,000 tested, 0.17% active;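 active = inhibition above the mean inhibition of all tested compounds plus 3 SD, set separately per screening campaign, cut at about 2.9% in these data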;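 note: PERK kinase domain activated by AP20187 dimerizer at 100 nM; 0% = DMSO with dimerizer and 100% = rapamycin at 8.4 µM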
# CR mimetic SO: reduction of superoxide in aged yeast, primary screen, HTS | S. cerevisiae aged cells, superoxide DHE fluorescence; stronger effect = lower value | superoxide response (% of plate mean), % at 10 µM | 330,000 tested, 0.18% active;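 active = superoxide response under a set limit, about three screen SD below normal, cut at about 65% in these data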;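 note: yeast aged for seven days with compound at 30 °C before DHE staining; 100% = average MFI of all compound-treated wells on the plate with controls excluded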
# NALP1 inh: NALP1 inflammasome inhibitors in reconstituted yeast, colorimetric, S. cerevisiae, triplicate retest | 280,000 tested, 0.61% active | S. cerevisiae NALP1/ASC/caspase-1 growth, X-gal OD620, 72 h | inhibition, % at 10 µM; in the data active = inhibition mostly above about 24%, no sharp cut-off; inactive = mostly below about 32%
# NALP3 yeast inh: NALP3 inflammasome inhibitors in reconstituted yeast, primary screen, luminescence, uHTS; Yeast reconstituted NLRP3/ASC/caspase-1, beta-gal luminescence, 24 h; 330,000 tested, 0.39% active; inhibition, % at 10 µM;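 active = inhibition of 50% or more; inactive = inhibition below 50%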;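 note: plate controls were induced DMSO wells for no effect and uninduced yeast grown without galactose for full effect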
# V-ATPase pH: regulators of yeast V-ATPase proton pumping, primary screen, pHLuorin cytosolic pH fluorescence; S. cerevisiae; response, % at 10 µM; 350,000 tested, 0.37% active; AID 504577, 2011; in the data active = response mostly above about 7.3%, no sharp cut-off; inactive = mostly below about 5.4%; note: actives read high
# * hit, by the source's call; i = inactive; x = no result given; + = active, no number. In the library only some 1.6% were active in any assay of this set; here they are far more common.
SMILES,Rce1 inhib,PERK inh,CR mimetic SO,NALP1 inh,NALP3 yeast inh,V-ATPase pH
S=c1[nH]nc(C2COc3ccccc3O2)o1 (stereo unspecified),i,3.0*,111,0,7,0
Cc1ccc(NC(=O)CCSc2nnc(C)s2)cc1,i,2.9*,95,-83,14,6
O=C(CN1CC(=O)Oc2ccccc21)OCC(=O)c1ccccc1,i,2.9*,68,2,13,1
COc1ccc(Br)cc1/C(C)=N/NC1=NCCN1,i,-1,114,19,15,-2
CC(=O)N1c2ccc([N+](=O)[O-])cc2NC(=O)CC1C (stereo unspecified),+,1,102,27,25,-1
N#CC(=C1NC(=O)c2ccccc21)c1nc2ccccc2n1CCO,x,x,x,x,x,0
CCN(CC)CCCNc1cc(C)nc2cc(-c3cccs3)nn12,+,0,99,-7,14,0
CC(C)C(NC(=O)c1ccco1)C(=O)NCC(c1ccco1)N(C)C (stereo unspecified),i,1,94,10,9,16*
CC(C)c1c(C(=O)N/N=C/c2ccco2)nnn1-c1nonc1N,i,x,90,16,-5,7
CCOc1ccc(NC(=O)CN2CCN(c3ccc(F)cc3)CC2)cc1S(=O)(=O)N1CCCC1,x,x,x,x,x,-1
C[C@@H]1CN([C@H](C)CO)C(=O)c2c(c3ccccc3n2C)-c2ccccc2CO[C@H]1CN(C)Cc1ccc(Oc2ccccc2)cc1,x,x,x,x,x,-2
Cc1cc(NC2CCCCC2)nc(NCc2ccccc2)n1,i,-1,95,62*,29,0
COc1ccc(C(C[N+](=O)[O-])C2(c3ccc(OC)c(OC)c3)C(=O)c3ccccc3C2=O)cc1 (stereo unspecified),i,0,118,104*,x,8
COc1ccc(N2C(=O)CC(Sc3ncn[nH]3)C2=O)c(OC)c1 (stereo unspecified),i,1,96,34,15,4
Cc1ccc(OC(=O)N(C)C[C@@H]2OCc3cn(nn3)CCCC(=O)N([C@@H](C)CO)C[C@H]2C)cc1,x,x,x,x,x,-3
Cn1c(/N=C(\N)c2ccccc2)nc2ccccc21,x,x,x,x,x,0
O=C(O)C1C=CCC(C(=O)O)C1 (stereo unspecified),x,x,x,x,x,0
Cc1ccc(C)c(NC(=O)CCN2CC(C)CC(C)C2)c1 (stereo unspecified),i,x,89,38*,25,0
Cc1ccc(S(=O)(=O)N2C[C@]3(O)C[C@@H]4C(=O)N(c5ccccc5)C(=O)[C@@H]4C[C@]3(OC(=O)NC3CCCC3)C2)cc1,x,x,x,x,x,0
O=C(COC(=O)Cn1cnc2ccccc21)Nc1ccc2c(c1)C(=O)c1ccccc1C2=O,i,0,159,50*,33,0
COC(=O)c1ccc(NC(=O)Cc2ccccc2)cc1,i,0,101,9,33,2
CCc1nnc(NC(=O)CSc2nnc(-c3ccncc3)n2C)s1,i,3.3*,96,-3,29,8
COc1ccc(-n2ncc3c(NC(C)C)ncnc32)cc1,x,1,85,4,10,4
COC(=O)C[C@@H]1C[C@@H]2c3cc(NS(=O)(=O)c4ccc(F)cc4)ccc3O[C@@H]2[C@@H](CO)O1,x,x,x,x,x,-3
CCN(CC)C(=O)C1=C(C)N(Cc2ccc(OC)cc2)C(=O)C(CC(=O)NCC2CCCCC2)C1 (stereo unspecified),x,x,x,x,x,-2
SMILES,Rce1 inhib,PERK inh,CR mimetic SO,NALP1 inh,NALP3 yeast inh,V-ATPase pH
CCOC(=O)COc1nc2c(c(-c3ccco3)c1C#N)CCc1ccccc1-2,i,0,94,-8,3,-3
COc1c2ccoc2nc2c(OC)cccc12,+,0,83,-1,30,0
COC(=O)N/N=C/c1ccc(OC(=O)/C=C/c2ccco2)cc1,i,2.9*,95,10,0,-1
CCC(=O)N(C)C[C@H]1Oc2cc(-c3cccnc3)ccc2S(=O)(=O)N([C@H](C)CO)C[C@H]1C,x,x,x,x,x,0
C#CCOc1ccc(CNC[C@H]2O[C@@H](n3ccc(N)nc3=O)[C@H](O)[C@@H]2O)cc1,x,x,x,x,x,-2
CC(C)c1ccc(NC(=O)COc2nncc3ccccc23)cc1,+,1,75,20,22,2
CCCCCN(C(=O)CCC(=O)OC(C)C(=O)Nc1ccccc1C)c1c(N)n(CCCC)c(=O)[nH]c1=O (stereo unspecified),x,x,x,x,x,5
CCc1noc(C)c1C(=O)OCC(=O)c1ccc(NC(C)=O)cc1F,x,x,110,x,-1,17*
O=C(Nc1ccc2nsnc2c1)c1cccs1,i,1,132,11,-10,0
C[C@H]1CN([C@@H](C)CO)C(=O)CCCn2nncc2CO[C@H]1CN(C)S(=O)(=O)c1ccc(-n2cccn2)cc1,x,x,x,x,x,0
COC(=O)[C@@]1(Cc2ccc(OC)cc2)[C@@H]2C(=CC(=O)[C@H]2CC(=O)C(=O)N(C)C)CN1C(=O)c1ccccc1,x,-1,99,14,2,x
CCOc1ccc(C(=O)N2CCCC2)cc1,i,0,105,-1,16,7
CC(Sc1ccc(S(=O)(=O)N2CCCCC2)cn1)C(N)=O (stereo unspecified),x,x,x,x,x,5
O=C(O)c1ccccc1SC1CC(=O)N(c2ccccc2)C1=O (stereo unspecified),i,0,113,57*,18,-3
C=CCCCCCCCCc1nc(SCC(=O)O)n[nH]1,i,3.0*,92,-10,5,-4
CCOc1ccc(CSC(=N)N)cc1Cl,i,-1,104,3,5,3
Cc1cc(NC(=O)c2ccc(S(=O)(=O)N(C)CC3CCCO3)cc2)no1 (stereo unspecified),i,1,91,9,18,-1
COc1cccc(NC(=O)CSc2nnc(-c3cc(C)[nH]n3)n2N)c1,i,x,89,25,20,-1
O=C(O)CCC(=O)Nc1ccc(F)cc1,i,1,95,-4,-2,1
CC(C)CN(C(=O)CSc1nncs1)c1c(N)n(CC(C)C)c(=O)[nH]c1=O,i,0,97,45*,6,-1
O=S(=O)(NCCS(=O)(=O)N1CCN(c2ccc(F)cc2)CC1)c1ccccc1,x,x,x,x,x,1
O=C(COC(=O)CN=C1NS(=O)(=O)c2ccccc21)Nc1ccccc1OC(F)F,i,0,86,-6,0,15*
COC(=O)C(N)Cc1ccc(O)cc1 (stereo unspecified),i,0,93,4,18,-1
